Rows were chosen to be rich in hits. Some 5.7% of all compounds tested hit in one or more screens of this group.
S2 tox – viability counter-screen for ATXN expression inhibitors | S2 cells (HEK-293 line with an ATXN2-luciferase reporter) viability, CellTiter-Fluor protease fluorescence, 24 h | Potency, µM (highest dose often 56.7 µM), actives largely listed as cytotoxic | hit rate 0.49% among 400,000 | AID 651635; note: potency is the fitted concentration of half-maximal effect; nearly all actives have a fitted effect of over 40% in size
HepG2 viability – kills HepG2 cells in TGF-b inhibitor counter-screen; HepG2 CAGA-GFP viability, ATP luminescence, 18 h; hit rate 0.76% among 410,000; Potency, µM (highest dose often 46.1 µM), for inactives: at the top dose activity change, negative = cytotoxicity, most hits filed as cytotoxic; note: potency is the fitted concentration of half-maximal effect
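CellTiter-Glo luminescence gave cytotoxicity after 18 hours at 37 degrees C. The cells were HepG2 CAGA-GFP in 1% FBS DMEM, stimulated with 500 pg/mL TGF-beta after compound addition. %Activity was normalised to no-cell wells (complete cell-killing) and DMSO (no toxicity), and curves were fitted and classified.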
ATXN2 expr inh – reduces ATXN2 reporter expression in HEK-293 cells | hit rate 0.72% among 360,000 | Potency, µM (titrated, usually from 57 µM), inactives show at the highest dose activity change, negative = inhibition, most hits filed as inhibitors | AID 1745845 | HEK-293 ATXN2-luciferase reporter, luminescence, 24 h; note: potency is the fitted concentration of half-maximal effect; % is set by controls: 0 for no effect and ±100 for the full control effect; nearly all actives have a fitted effect of over 55% in size
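ATXN2-luciferase reporter cells (luciferase flanked by upstream and downstream ATXN2 gene portions) were treated 24 h at 37 °C with compounds at up to 57 uM. SteadyGlo luminescence gave expression; GF-AFC fluorescence gave viability.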
TGFb inhibitor – inhibitors of TGF-b signaling; HepG2 CAGA-GFP TGF-b/SMAD3 reporter, GFP fluorescence, 18 h; TGF-beta stimulated, 500 pg/mL final; Potency, µM (top dose mostly 46.1 µM), for inactives: at the highest dose activity, negative = inhibition, usual class: inhibitors; hit rate 1.2% among 410,000; AID 588855; note: potency is the fitted concentration of half-maximal effect; % is set by controls: 0 for no effect and ±100 for the full control effect; nearly all actives have a fitted effect of over 65% in size
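GFP signal (ex488/em500-530) from TGF-beta-stimulated HEPG2 CAGA-GFP cells, 500 pg/mL final, 18 h at 37 degrees C in DMEM plus 1% FBS, normalized to unstimulated and DMSO-stimulated controls.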
IL-1B inflam inh – inhibitors of inflammasome signaling (IL-1 beta secretion) | THP-1 LPS/ATP IL-1B secretion, AlphaLISA, 16 h; hits give low values | activity change, % at 57.5 µM | hit rate 4.7% among 360,000 | AID 743279; in the data active = activity change below about -50%; inconclusive = mostly about -30% to -49%; note: % is set by controls: 0 for no effect and ±100 for the full control effect
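Secreted IL-1B measured by AlphaLISA bead assay after 16 h compound exposure of THP-1 cells; compounds (final up to 57.5 uM) added 1 h before LPS (250 ng/mL) and ATP (1.25 mM) stimulation; lower signal means less secretion.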
Numbers without * were called inactive; ! = a repeat was not active; [ ] = dose if it differs, or a comment. Unless noted, calls come from the whole dose curve; as a rule, active = well fitted curve in the direction sought with a large enough effect; inconclusive = small, poorly fitted or top-dose-only effect, or another doubt; inactive = no such curve, though single readings can be large; an effect the other way counts as inactive or inconclusive.

Screening Oc1ccccc1C(=S)N1CCN(c2cccc(Cl)c2)CC1 returned S2 tox inactive, HepG2 viability -59.2%, ATXN2 expr inh -28.7%[11.3 µM], TGFb inhibitor inconclusive and IL-1B inflam inh -96.8*.
`COc1ccc2c(c1)/C(=C/c1cc(OC)c(OC)c(OC)c1)C(=O)N2` gave S2 tox inconclusive, HepG2 viability -8.9%, ATXN2 expr inh -21.4%, TGFb inhibitor inconclusive and IL-1B inflam inh -6.0.
Screening O=[N+]([O-])c1ccc(O)c2ncccc12 returned S2 tox 12.6µM*!, HepG2 viability -31.3%, ATXN2 expr inh 10µM*, TGFb inhibitor 5.62µM* and IL-1B inflam inh 81.7.
`Cn1c(=S)c2[nH]c(SCCC(C)(C)C)nc2n(C)c1=O` gave S2 tox inactive, HepG2 viability -32.8%, ATXN2 expr inh -30.0%, TGFb inhibitor inconclusive and IL-1B inflam inh 0.0.
For CN(C)S(=O)(=O)Nc1cccc(NC(=O)CC23CC4CC(CC(C4)C2)C3)c1 the results were S2 tox inactive, HepG2 viability -9.3%, ATXN2 expr inh -7.2%, TGFb inhibitor -10.6% and IL-1B inflam inh -73.1*.
`Cc1cccc(CSc2nnc(CCNC(=O)OC(C)(C)C)o2)c1` gave S2 tox inactive, HepG2 viability -32.1%, ATXN2 expr inh 15.5% and TGFb inhibitor -13.0%.
Screening CC(C)C[C@H](NC(=O)c1[nH]cnc1C(=O)N[C@@H](C)c1ccccc1)C(=O)OC(C)(C)C returned S2 tox 25.1µM*, HepG2 viability -58.9%, ATXN2 expr inh inconclusive, TGFb inhibitor inconclusive and IL-1B inflam inh -4.1.
`COc1cccc(C(=O)C2CCCN(CC3=Cc4cc(OC)ccc4OC3)C2)c1` (stereo unspecified) gave S2 tox inactive, HepG2 viability -11.0%, ATXN2 expr inh -22.0%[11.3 µM], TGFb inhibitor -14.2% and IL-1B inflam inh -89.3*.
Screening Cc1ccc(OCCN2CCN(C(=O)CCC(=O)Nc3nnc(CC(C)C)s3)CC2)cc1 returned S2 tox inactive, HepG2 viability -80.0%, ATXN2 expr inh -17.2% and TGFb inhibitor 11.2µM*.
Screening Oc1ccc(/C=C/c2nc(-c3ccccc3O)n(-c3ccccc3)n2)cc1 returned S2 tox inconclusive, HepG2 viability -99.8%, ATXN2 expr inh -27.9%, TGFb inhibitor inconclusive and IL-1B inflam inh -65.6*.
For Cc1ccc(OCCn2ccnc2)c([N+](=O)[O-])c1 the results were S2 tox inactive, HepG2 viability -6.8%, ATXN2 expr inh 1.7%, TGFb inhibitor -24.8% and IL-1B inflam inh 0.0.
`O=C1NC[C@@H](CCCCN2C[C@H](Cc3ccc(O)cc3)N(CCc3ccccc3)C(=O)C2=O)N(CCC2CCCCC2)C1=O` gave S2 tox inactive, ATXN2 expr inh 17.7% and IL-1B inflam inh inconclusive.
`CCS(=O)(=O)c1ncc(Cl)c(C(=O)Nc2c(C(=O)Nc3cccc(C)c3)oc3ccccc23)n1` gave S2 tox inconclusive, HepG2 viability -19.7%, ATXN2 expr inh 8.1% and TGFb inhibitor 0.891µM*.
Screening Cc1cc(C)cc(C(=O)Nc2ccc(-c3nc4ncccc4o3)cc2)c1 returned S2 tox inconclusive, HepG2 viability -42.1%, ATXN2 expr inh inconclusive and TGFb inhibitor -0.3%.
